Shiga toxin inh: blocks Shiga toxin action in Vero cells | inhibition, % at 38.7 µM | AID 2315 | hit rate 9.2% among 290,000 | Vero cells, Shiga toxin protein synthesis inhibition reporter; in the data active = inhibition mostly above about 28%, no sharp cut-off; inactive = mostly below about 43%
NS1 inh: influenza NS1 inhibition; Potency, µM (series often up to 46.1 µM); hit rate 0.4% among 270,000; calls by dose curve; note: actives are rising curves; nearly all actives have a fitted effect of over 50% in size
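A cell-based growth assay was used: compounds that relieve NS1-induced slow growth of budding yeast raise OD600. Assay medium was yeast nitrogen base with ammonium sulphate and -URA supplement, pH 6.0, with 2% galactose.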
Pf growth 96h: inhibits malaria parasite growth, 96 h | P. falciparum luciferase reporter growth, 96 h | Potency, µM (doses to about 28.7 µM), most hits filed as inhibitors | AID 504834 | hit rate 6.9% among 320,000
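Compounds incubated with erythrocytes infected by luciferase-expressing P. falciparum (2% hematocrit, 0.05% parasitemia final) for 96 hours, 37 C in 5% CO2. Growth inhibition scored as decreased luciferase luminescence.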
Cycloheximide cs: counter-screen for Shiga toxin inhibitors: cycloheximide protein synthesis inhibition. hit rate 12% among 300,000. max response, %. cell reporter, cycloheximide protein synthesis inhibition counterscreen; in the data active = max response mostly above about 13%, no sharp cut-off; inactive = mostly below about 14%; note: read at 38.3 µM for the half of the compounds with a filed dose
Pf growth 48h: inhibits P. falciparum growth in the first generation, 48 h; P. falciparum luciferase growth in erythrocytes, 48 h; Potency, µM (highest dose often 28.7 µM), actives largely listed as inhibitors; hit rate 5.9% among 310,000; AID 504832
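Luciferase-expressing P. falciparum in infected erythrocytes (2% hematocrit, 0.1% parasitemia final) in RPMI 1640/0.5% Albumax were exposed to compound for 48 hours at 37 C, 5% CO2; growth read as luminescence.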
Each line names hits and unclear results; the compound was inactive in the other large screens. Sampled rows, rich in hits. Any-hit rate of the full collection: about 21%. Unless noted, calls come from the whole dose curve; as a rule, active = well fitted inhibition curve with a large enough effect; inconclusive = small, poorly fitted or top-dose-only effect, or another doubt; inactive = no such curve, though single readings can be large or run the other way.

OCC1(Cc2ccccc2)CCN(CCCC2CCCC2)CC1	Pf growth 48h inconclusive
CC(=O)c1ccc(N2CCN(C(=O)CCCn3c(=O)[nH]c4ccc(Br)cc4c3=O)CC2)cc1	Pf growth 96h inconclusive, Pf growth 48h 10µM (no result: NS1 inh)
CSc1nc(C(C)C)ccc1CNC(=O)CC(C)c1ccccc1 (centres undefined)	Pf growth 48h inconclusive
Cn1ncc(N=Cc2ccc([N+](=O)[O-])cc2)c1C(=O)Nc1ccccc1	none (no result: NS1 inh)
Cc1ccc(C)c(CSCc2nc3ccccc3[nH]2)c1	Pf growth 96h inconclusive, Pf growth 48h inconclusive
Cc1ccc(NC(=O)c2ncn[nH]2)cc1	Cycloheximide cs 19
Cn1nc(C(=O)Nc2ccc(S(=O)(=O)NCc3ccco3)cc2)c2ccccc2c1=O	Shiga toxin inh 52, Pf growth 96h 12µM, Cycloheximide cs 53, Pf growth 48h inconclusive
Cc1ccc(/C=C/C(=O)N2CCN(S(=O)(=O)/C=C/c3ccccc3)CC2)o1	Pf growth 96h 5.9µM
C[C@@]12C(=O)Nc3ccc(Br)cc3C(=O)N1[C@H]1c3cc(Br)ccc3OC[C@@H]1[C@@H]2c1ccccc1	Pf growth 96h 3.29µM, Pf growth 48h 3.29µM (no result: Shiga toxin inh, NS1 inh, Cycloheximide cs)
O=C(Cc1ccccc1)N/N=C/c1ccccc1OCc1ccc(Cl)cc1	none
Oc1cccc(/C=N/N2CCCCC2)c1O	Shiga toxin inh 96, Cycloheximide cs 40
Cc1n[nH]c(=O)c2c(NC(=O)CSc3nn(-c4ccccc4)c(=S)s3)oc(C)c12	none (no result: Shiga toxin inh, NS1 inh, Cycloheximide cs)
CC(C)(O)C#Cc1ccc(C(=O)NCc2cccs2)s1	Pf growth 96h 9.3µM, Cycloheximide cs 26
O=C(NC(=O)c1csnn1)Nc1ccccc1Cl	Cycloheximide cs 34
Cn1c(=O)c2c(nc(CN3CCc4ccccc4C3)n2Cc2cccc(Cl)c2)n(C)c1=O	Pf growth 96h 1.9µM, Pf growth 48h 3.3µM
O=C(Nc1nccs1)c1ccc(COc2c(F)c(F)cc(F)c2F)o1	none (no result: Shiga toxin inh, NS1 inh, Cycloheximide cs)
Oc1ccccc1/C=N/c1c(-c2ccco2)nc2ccccn12	none (no result: Pf growth 96h)
Cc1[nH]n(-c2ccccc2)c(=O)c1/C=N/N(c1ccccc1)c1ccccc1	Pf growth 48h inconclusive
O=C(OC1CCc2ccccc2C1=O)c1ccccc1O (centres undefined)	Shiga toxin inh 90.2, Cycloheximide cs 40.6 (no result: Pf growth 96h)
COCC1CCCCN1C(=O)c1ccc2nc(Cc3ccc(OC)c(OC)c3)oc2c1 (centres undefined)	Cycloheximide cs 12.3, Pf growth 48h inconclusive
COc1ccc(OC)c(NC(=O)NCCc2cccc(Cl)c2)c1	Pf growth 48h inconclusive
Oc1c(N=NC(=S)Nc2ccccc2F)c2ccccc2n1Cc1ccccc1	Pf growth 48h inconclusive (no result: NS1 inh)
CC(=O)c1ccc(Nc2cc(C)nc3ccccc23)cc1	Pf growth 96h inconclusive, Cycloheximide cs 18, Pf growth 48h inconclusive (no result: NS1 inh)
O=C(c1cc(-c2cccc(Cl)c2)on1)N1CCCC1	Shiga toxin inh 71, Cycloheximide cs 18
CC(/C=N/NC(=O)c1cc(-c2cccnc2)nc2c1c(C)nn2-c1ccccc1)=C\c1ccccc1	Pf growth 96h 2.94µM, Pf growth 48h inconclusive
C#CCOCCOCCOCCNc1nc(N2CCN(C(=O)[C@H]([C@@H](C)CC)n3cc([C@@H](N)CC(C)C)nn3)CC2)nc(N2CCN(C(=O)[C@H](Cc3cc4ccccc4[nH]3)n3cc([C@@H](N)C(C)CC)nn3)CC2)n1 (some centres undefined)	Pf growth 96h 1.2µM, Pf growth 48h 4.7µM
Cc1cc(C)cc(OCC(=O)Nc2nonc2NC(=O)COc2cc(C)cc(C)c2)c1	Pf growth 48h inconclusive
Cc1[nH]n(-c2ccccc2)c(=O)c1/C=N/c1nn[nH]n1	none
COc1ccc(-c2oc3cccnc3c2-c2ccc(OC)nc2)cc1	Shiga toxin inh 22, Pf growth 96h inconclusive, Cycloheximide cs 25
N#CCc1ccc(NC(=O)c2ccc(CN3CCc4ccccc4C3)cc2)cc1	Pf growth 96h 8.28µM, Pf growth 48h inconclusive
O=c1sc2ccccc2n1Cc1ccccc1	Pf growth 96h inconclusive
COc1ccc(NC(=O)CN2CCN(CC(=O)Nc3ccc(F)cc3F)CC2)cc1	Shiga toxin inh 30, Cycloheximide cs 24
Cc1cc(N2CCN(c3ccccc3)CC2)n2cc(-c3ccccc3)nc2n1	Pf growth 96h 7.4µM, Pf growth 48h inconclusive
CC(C)CC(=O)Nc1nnc(-c2ccco2)s1	Cycloheximide cs 29 (no result: Pf growth 96h)
CCN(CC)C(=O)c1cn(CCC#N)nc1-c1ccc2ccccc2c1	Pf growth 96h inconclusive
Cc1cc(NC(=O)CCC(=O)NNC(=O)c2ccc(C(C)(C)C)cc2)no1	Shiga toxin inh 80.0, Cycloheximide cs 35.6
O=Cc1c(N2CCC3(CC2)OCCO3)nc2ccccn2c1=O	none
Cc1sc(NC(=O)c2ccc(=O)n(C)n2)nc1-c1ccccc1	Cycloheximide cs 32 (no result: NS1 inh)
Cc1sc2nc(C(C)C)nc(SCC(=O)NCc3ccco3)c2c1C	Pf growth 96h inconclusive, Cycloheximide cs 32, Pf growth 48h inconclusive

Assay outcomes: PubChem BioAssay, National Center for Advancing Translational Sciences (NCATS)
